Measurements: PubChem BioAssay
Calls of active or inactive are those of the source.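 The calls were made as follows, unless noted: active = normalized viability below 100% at a tested concentration; inactive = the rest.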

Key:
[1] = Wnt pathway potentiators raising nuclear beta-catenin – imaging, WNT3A-conditioned medium, mouse C2C12, NPC library, primary screen (AID 1117326; in the data active = nuclear beta-catenin stimulation mostly above about 4.2%, no sharp cut-off; inactive = mostly below about 10%); details: stronger effect = higher value
[2] = stimulators of insulin release from INS-1E, primary screen, cell-based, 5 mM glucose, NPC library (AID 1117329;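 active = compound raises insulin release from rat beta cells at 5 mM glucose, no numeric limit stated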); details: rat INS-1E insulin secretion, at 10 µM, stronger effect = higher value
[3] = growth inhibition of GSK3B-pretreated HCT116 cells – cell-based, CellTiter-Glo, 0.2 to 20 µM (AID 1117336;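 active = compounds lowering colon cancer cell viability after pretreatment blocking the GSK3B kinase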); details: HCT116 viability after GSK3B inhibitor, at 20 µM, stronger effect = higher value
[4] = inhibition of endothelial tube formation, primary screen, imaging, VEGF stimulated, CD31 staining, tube area, NPC library (AID 1117340;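 active = compound that reduces growth-factor-driven endothelial tube area in a mixed cell culture, no cutoff stated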); details: VEGF-stimulated ADSC/ECFC co-culture, at 10 µM, stronger effect = higher value
[5] = GLP1 release stimulators, primary, NCI-H716, NPC library (AID 1117341;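 active = compound raises GLP1 secretion from the human gut endocrine cells, with no numeric limit stated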); details: NCI-H716 cells, at 10 µM, stronger effect = higher value
[6] = HCT116 colon cancer cell growth inhibition, primary screen, CellTiter-Glo luminescence, NPC library (AID 1117342;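 active = compounds that lower survival of HCT116 colon cancer cells in the luminescence readout, no numeric limit stated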); details: at 20 µM (top of the series)
[7] = reduced SW480 viability measured with CellTiter-Glo, NPC library, primary (AID 1117343;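 active = compounds that lower viability of the colon cancer cells in the luminescence readout, with no numeric limit stated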); details: CellTiter-Glo luminescence; at 20 µM (top of the series) unless noted
[8] = NPC library primary testing for decreased DLD-1 cell viability via CellTiter-Glo (AID 1117346;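 active = compounds that lower survival of DLD-1 colon cancer cells in the luminescence readout, no cutoff given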); details: DLD-1 viability, CellTiter-Glo luminescence; at 20 µM (top of the series)
[9] = viability loss with induced miR-34 in A549 – imaging, A549 dox-inducible miR-34, nuclei and caspase counts, primary screen (AID 1347080;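 active = compounds whose cell count with miR-34 switched on is under 0.7 times the count with it off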); details: A549 miR-34 inducible, Hoechst nuclei count, 48 h
[10] = MELAS cybrid and Rieske KO viability enhancers – cell-based, MELAS cybrids, Rieske KO mouse fibroblasts, CellTiter-Glo, primary screen (AID 1508586;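 active = mean z-score across replicates of 1.96 or higher in either the MELAS or the Rieske mutant cell line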;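 also: z relative to plate mean and SD of compound and empty wells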); details: low glucose
[11] = drug combination growth inhibition, ovarian cancer – cell-based, oncology-focused library, rucaparib conditional, profiling panel (AID 1508598); details: patient-derived ovarian cancer cells, CellTiter-Glo viability, 144 h, stronger effect = lower value
[12] = blockers of cellular phospholipid synthesis – cell-based, LOPAC library, screen 4, primary screen (AID 1347384; call rule not given here); details: animal cells, phospholipid biosynthesis inhibition screen; at 10 µM
[13] = galactose survival enhancers in mitochondrial complex I cybrids – cell-based, galactose medium, ATP luminescence, primary screen (AID 1645843;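 active = z-score of at least 1.8 in each of two replicates, scored against plate mean and spread of sample wells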;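 also: positive z means more ATP and so rescue of galactose-driven cybrid death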); details: complex I mutant cybrid cells, 72 h, stronger effect = higher value
[14] = stronger effect = lower value, cell number ratio, induced over uninduced
[15] = measured here: relative caspase fold change +Dox/-Dox
[16] = measured here: total cells with miR-34 induction, stronger effect = lower value
[17] = measured here: total cells without miR-34 induction
[18] = MELAS cybrid survival, CellTiter-Glo 48 h, stronger effect = higher value
[19] = Rieske KO mouse fibroblast survival, CellTiter-Glo 72 h

Nc1cccc2c1CN(C1CCC(=O)NC1=O)C2=O (configuration not stated)
active: viability ([11]; at 0.00488 µM, OCI-P5x cells, without rucaparib) 95.9%
8240: cell count [9, 16]
inactive: nuclear beta-catenin stimulation ([1]; at 10 µM) 2% | insulin secretion stimulation [2] 1.3% | viability decrease [3] 0% | tube area decrease [4] -3.8% | GLP1 secretion stimulation [5] 0% | inhibition of viability [6] -8.6% | viability decrease (inhibition) [7] -19.5% | viability decrease (inhibition) [8] 1.2% | fold change [9, 14] 1.01 | z-score [10, 18] -0.434 | viability ([11]; at 0.000305 µM, OCI-C5x cells, with rucaparib 10 µM, 100% = cells with rucaparib alone) 116% | viability ([11]; at 0.000305 µM, OCI-C5x cells, without rucaparib) 116% | viability ([11]; at 0.000305 µM, OCI-P5x cells, with rucaparib 20 µM, 100% = cells with rucaparib alone) 126% | viability ([11]; at 0.000305 µM, OCI-P5x cells, without rucaparib) 106% | viability ([11]; at 0.00122 µM, OCI-C5x cells, with rucaparib 10 µM, 100% = cells with rucaparib alone) 122% | viability ([11]; at 0.00122 µM, OCI-C5x cells, without rucaparib) 116% | viability ([11]; at 0.00122 µM, OCI-P5x cells, with rucaparib 20 µM, 100% = cells with rucaparib alone) 130% | viability ([11]; at 0.00122 µM, OCI-P5x cells, without rucaparib) 105% | viability ([11]; at 0.00488 µM, OCI-C5x cells, with rucaparib 10 µM, 100% = cells with rucaparib alone) 126% | viability ([11]; at 0.00488 µM, OCI-C5x cells, without rucaparib) 115% | viability ([11]; at 0.00488 µM, OCI-P5x cells, with rucaparib 20 µM, 100% = cells with rucaparib alone) 123% | viability ([11]; at 0.0195 µM, OCI-C5x cells, with rucaparib 10 µM, 100% = cells with rucaparib alone) 113% | viability ([11]; at 0.0195 µM, OCI-C5x cells, without rucaparib) 114% | viability ([11]; at 0.0195 µM, OCI-P5x cells, with rucaparib 20 µM, 100% = cells with rucaparib alone) 125% | viability ([11]; at 0.0195 µM, OCI-P5x cells, without rucaparib) 107% | viability ([11]; at 0.0781 µM, OCI-C5x cells, with rucaparib 10 µM, 100% = cells with rucaparib alone) 120% | viability ([11]; at 0.0781 µM, OCI-C5x cells, without rucaparib) 132% | viability ([11]; at 0.0781 µM, OCI-P5x cells, with rucaparib 20 µM, 100% = cells with rucaparib alone) 133% | viability ([11]; at 0.0781 µM, OCI-P5x cells, without rucaparib) 109% | viability ([11]; at 0.313 µM, OCI-C5x cells, with rucaparib 10 µM, 100% = cells with rucaparib alone) 118% | viability ([11]; at 0.313 µM, OCI-C5x cells, without rucaparib) 117% | viability ([11]; at 0.313 µM, OCI-P5x cells, with rucaparib 20 µM, 100% = cells with rucaparib alone) 129% | viability ([11]; at 0.313 µM, OCI-P5x cells, without rucaparib) 109% | viability ([11]; at 1.25 µM, OCI-C5x cells, with rucaparib 10 µM, 100% = cells with rucaparib alone) 121% | viability ([11]; at 1.25 µM, OCI-C5x cells, without rucaparib) 119% | viability ([11]; at 1.25 µM, OCI-P5x cells, with rucaparib 20 µM, 100% = cells with rucaparib alone) 114% | viability ([11]; at 1.25 µM, OCI-P5x cells, without rucaparib) 103% | viability ([11]; at 5 µM, OCI-C5x cells, with rucaparib 10 µM, 100% = cells with rucaparib alone) 115% | viability ([11]; at 5 µM, OCI-C5x cells, without rucaparib) 117% | viability ([11]; at 5 µM, OCI-P5x cells, with rucaparib 20 µM, 100% = cells with rucaparib alone) 132% | viability ([11]; at 5 µM, OCI-P5x cells, without rucaparib) 110%
8190: cell count [9, 17]
0.686: z-score [10, 19]
0.3%: nuclear beta-catenin stimulation ([1]; stimulation, at 2 µM)
0.954: fold change [9, 15]

O=C1NC(=O)[C@@]2(CCOc3ccc(F)cc32)N1
1.69: fold change [9, 15]
10300: cell count [9, 17]
0.6%: nuclear beta-catenin stimulation ([1]; stimulation, at 2 µM)
inactive: nuclear beta-catenin stimulation ([1]; at 10 µM) -1.1% | insulin secretion stimulation [2] 1.1% | viability decrease [3] -5.9% | tube area decrease [4] -2.4% | GLP1 secretion stimulation [5] 0% | inhibition of viability [6] 4.6% | viability decrease (inhibition) [7] -5.9% | viability decrease (inhibition) [8] -7.9% | fold change [9, 14] 0.973 | outcome [12] | z-score [13] 0.695
9980: cell count [9, 16]

CCC(=O)c1ccc2c(c1)N(CCCN(C)C)c1ccccc1S2
inactive: nuclear beta-catenin stimulation ([1]; at 10 µM) 0.3% | viability decrease [3] 24.5% | GLP1 secretion stimulation [5] -2.4% | inhibition of viability [6] 46.9% | viability decrease (inhibition) [8] 20.4% | fold change [9, 14] 0.872 | outcome [12] | z-score [13] -1.19
1900: cell count [9, 16]
0.831: fold change [9, 15]
-0.2%: nuclear beta-catenin stimulation ([1]; stimulation, at 2 µM)
2180: cell count [9, 17]
active: insulin secretion stimulation [2] 33.8% | tube area decrease [4] 48.9% | viability decrease (inhibition) [7] 65.1%

CC(C=CC=C(C)C=CC1=C(C)CCCC1(C)C)=CC=CC=C(C)C=CC=C(C)C=CC1=C(C)CCCC1(C)C
8840: cell count [9, 17]
1.5%: nuclear beta-catenin stimulation ([1]; stimulation, at 2 µM)
7760: cell count [9, 16]
inactive: nuclear beta-catenin stimulation ([1]; at 10 µM) 1.5% | insulin secretion stimulation [2] 3.2% | viability decrease [3] -39.2% | tube area decrease [4] 5.4% | GLP1 secretion stimulation [5] 5.7% | inhibition of viability [6] 1.37% | viability decrease (inhibition) [7] 19.1% | viability decrease (inhibition) [8] 3.2% | fold change [9, 14] 0.877 | z-score [10, 18] -0.304
0.553: z-score [10, 19]
0.984: fold change [9, 15]
